# TIM10 inh: TIM10 yeast growth inhibition; 330,000 tested, 1.4% active; S. cerevisiae TIM10 strain growth, BacTiter-Glo luminescence, 24 h; AID 463195; inhibition, % at 10 µM;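 active = inhibition of 40% or more at the single tested concentration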;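 also: wild-type TIM10 isogenic control strain grown at permissive 25 °C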
# SKKanGAS inh: inhibitors of SKKanGAS S. pyogenes growth in kanamycin (SK-promoter or general growth effect). BacTiter-Glo, 6 h. inhibition, % at 7.5 µM. 300,000 tested, 1.3% active. AID 1662;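 active = mean replicate score, as percent of positive control median, at least 50; inconclusive = mean below 50 but one replicate at or above 50; inactive = mean and every replicate below 50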;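 also: strain carries kanamycin resistance gene driven by streptokinase promoter and grows in 40 µg/ml kanamycin; loss of luminescence reflects streptokinase promoter inhibition or plain growth inhibition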
# tim23-1 inh: tim23-1 yeast growth inhibition. S. cerevisiae tim23-1 growth, BacTiter-Glo luminescence, 24 h. AID 463212. inhibition, % at 20 µM. 330,000 tested, 1.3% active;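 active = growth inhibition of the mutant yeast at or above 50%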;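 also: temperature-sensitive mutant grown at 25 °C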
# tim10-1 inh: inhibits growth of tim10-1 mutant yeast; inhibition, % at 20 µM; 330,000 tested, 2.2% active; S. cerevisiae tim10-1 ts strain growth, BacTiter-Glo, 24 h; AID 463190;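 active = inhibition of at least 40%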;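 also: mutant grown at 25 °C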
# PfHsp90 yeast 2: inhibits growth of yeast expressing Plasmodium falciparum Hsp90 | 310,000 tested, 0.32% active | inhibition, % at 9.4 µM | S. cerevisiae expressing PfHsp90, BacTiter-Glo ATP, 48 h; yeast lacking PDR1 and PDR3 efflux regulators;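 active = every replicate shows inhibition above about 80%, whatever the replicate mean, limit read from the data; inconclusive = mean inhibition reaches the set limit but some replicate falls short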
# NALP1 inh: blocks the NALP1 inflammasome reconstituted in yeast. 280,000 tested, 0.61% active. S. cerevisiae NALP1/ASC/caspase-1 growth, X-gal OD620, 72 h. inhibition, % at 10 µM. AID 2071; in the data active = inhibition mostly above about 24%, no sharp cut-off; inactive = mostly below about 32%
# tim10-1 confirm: tim10-1 yeast growth inhibition, confirmed; S. cerevisiae tim10-1 ts strain growth, BacTiter-Glo, 24 h; AID 463213; 7,400 tested, 56% active; inhibition, % at 20 µM; shares compounds with tim10-1 inh;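 active = inhibition of yeast growth at or above a set limit in either of two repeat tests at 20 µM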;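 also: tim10-1 mutant grown at permissive 25 °C to find synthetic lethal compounds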
# TIM10 conf: TIM10 yeast growth inhibition, confirmed | S. cerevisiae tim10 strain growth, BacTiter-Glo luminescence, 24 h | 4,600 tested, 63% active | shares compounds with TIM10 inh | inhibition, % at 10 µM | AID 463215;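 active = inhibition of yeast growth at or above a set limit in either of two replicates at 10 µM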; also: this counterscreen used the strain with wild-type TIM10
# A number is an active result; – = inactive; ? = inconclusive; · = not tested or not shown. In the library only some 4.8% were active in any assay of this set; here they are far more common.
SMILES,TIM10 inh,SKKanGAS inh,tim23-1 inh,tim10-1 inh,PfHsp90 yeast 2,NALP1 inh,tim10-1 confirm,TIM10 conf
CCOC(=O)c1c(N)sc(C(O)(C(F)(F)F)C(F)(F)F)c1-c1ccc(F)cc1,41.2,–,–,43.0,–,–,–,–
COc1ccc2cc3cc(C(=O)NCCN4CCN(Cc5ccccc5)CC4)oc3nc2c1,75.4,–,–,56.6,–,–,57.5,–
C=CCn1c(CCc2cc(C(C)(C)C)c(O)c(C(C)(C)C)c2)n[nH]c1=S,41.7,–,–,49.8,–,–,–,40.4
Cc1ccc(CNCC(O)(c2ccc(F)cc2)c2ccc(F)cc2)cc1,–,–,–,–,·,–,·,·
Cc1cccc(NC(=O)c2ccc(S(=O)(=O)N3CCCCC3)cc2)n1,–,–,–,–,–,–,·,·
OCCNc1nc(SCc2ccccc2)nc2sc3c(c12)CCC3,·,–,·,·,–,–,·,·
COc1ccc2cc3cc(C(=O)NCCCN4CCOCC4)oc3nc2c1,78.8,–,–,58.0,–,–,66.6,80.8
Cc1nnsc1S(=O)c1ccc(Cl)cc1 (stereo not given),–,–,–,–,–,–,·,·
CCc1n[nH]c(=S)n1/N=C/c1ccc(N(CC)CC)cc1,45.0,–,–,42.3,–,–,–,–
COc1ccc(CN2CCN(Cc3ccccc3F)CC2)c(OC)c1,–,–,–,–,–,–,·,·
CCn1nccc1C(=O)Nc1ccc(Cl)cn1,–,–,–,–,–,–,·,·
CC(=O)C(Sc1nc(N(C)C)nc(N(C)C)n1)C(=O)Nc1ccccc1 (stereo not given),96.7,–,–,40.0,–,–,–,–
CCN(CC)c1ccc(NC(=O)/C=C/c2cc(Br)ccc2OC)cc1,–,–,–,–,–,–,·,·
COc1ccccc1-c1cn[nH]c1-c1ccc(OCc2ccc([N+](=O)[O-])cc2)cc1O,–,–,–,–,–,·,·,·
Cc1ccc(CNC(=O)C(Cc2ccccc2)n2cccc2)cc1 (stereo not given),–,–,–,–,–,·,·,·
CCCC(C)NC(=O)CSc1nc(-c2ccccc2)cn1N (stereo not given),–,–,–,–,–,–,·,·
Cc1c(C(=O)N2CCN(c3ccccn3)CC2)sc2ncnc(N3CCN(c4ccccc4)CC3)c12,–,–,–,–,–,·,·,·
CN(C(=O)COC(=O)c1ccc(S(=O)(=O)N2CCOCC2)cc1)c1ccccc1,–,·,–,–,–,·,·,·
CN(C)S(=O)(=O)c1cccc(-c2cn3ccccc3n2)c1,–,–,–,–,–,–,·,·
Cc1c(C(=O)O)[nH]c2c1C(=O)CC(c1ccc(C(C)(C)C)cc1)C2 (stereo not given),–,–,–,–,–,–,·,·
COc1nnc(-c2ccc(N3CCCCC3)c(N)c2)c2ccccc12,49.1,–,–,44.4,–,·,35.9,39.8
O=C(O)c1cccc(N/N=C/c2cn(-c3ccccc3)nc2-c2cccs2)c1,61.2,–,–,47.4,–,–,59.0,65.5
COc1cccc(/C=c2\sc3nc(-c4cccs4)nn3c2=O)c1OC,51.0,–,–,42.0,–,–,33.1,–
COc1cnc(-c2ccccn2)nc1Oc1cccc(Cl)c1,45.6,–,–,–,–,–,·,49.0
S=C(NCc1ccco1)Nc1cccc(Cl)c1Cl,41.2,–,–,–,·,·,·,–
O=C(CO/N=C\c1ccccc1)Nc1ccccc1C(=O)N1CCOCC1,–,–,–,–,–,–,·,·
CCc1cccc2sc(N3CCN(C(=O)c4ccc([N+](=O)[O-])o4)CC3)nc12,57.9,58.7,–,79.1,–,·,73.7,89.4
CCN(CC)S(=O)(=O)c1ccc(N2CCc3ccccc3C2)nc1,50.3,–,–,42.8,–,–,32.2,41.2
CC(C)Cc1ccc(CN2CCCC(NC(=O)CCCN3CCCC3=O)C2)cc1 (stereo not given),–,–,–,–,–,–,·,·
NC(=O)c1nn(CC(=O)Nc2cccc(S(=O)(=O)N3CCCCCC3)c2)c(=O)c2ccccc12,–,·,–,–,–,·,·,·

# Screening results: PubChem, several laboratories
